# From the supplement of paper PMC8728848
# This excerpt belongs to a sample that is enriched for the strongest signals.
# Legend:
# Assay in all cases: glycan array binding signal (z-score within array); higher = stronger binding
# Conditions in all cases: glycan notation: IUPAC condensed, linker removed
# [1] = biological target: Fuc(a1-2)Gal(b1-3)GlcNAc(b1-3)Gal(b1-4)Glc
# Summary of the method: (§1)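 Columns mapping to the same glycan were averaged after glycan names were converted to IUPAC-condensed notation. The data come from 3228 arrays in the Consortium for Functional Glycomics database, limited to those with an available protein sequence. Binding is reported as a within-array Z-score averaged across arrays of one protein sequence and across linkers.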
# [2] = biological target: Fuc(a1-2)Gal(b1-3)GlcNAc(b1-3)[Gal(b1-4)GlcNAc(b1-6)]Gal(b1-4)Glc
# Summary of the method: as §1
# [3] = biological target: Fuc(a1-2)Gal(b1-4)GlcNAc(b1-2)[Fuc(a1-2)Gal(b1-4)GlcNAc(b1-4)]Man(a1-3)[Fuc(a1-2)Gal(b1-4)GlcNAc(b1-2)Man(a1-6)]Man(b1-4)GlcNAc(b1-4)GlcNAc
# Summary of the method: as §1
# [4] = biological target: Fuc(a1-2)Gal6S(b1-4)Glc6S
# Summary of the method: as §1
# [5] = biological target: Fuc(a1-2)[Gal(a1-3)]Gal
# Summary of the method: as §1
# [6] = biological target: Fuc(a1-2)[Gal(a1-3)]Gal(b1-3)GlcNAc
# Summary of the method: as §1
# [7] = biological target: Fuc(a1-2)[GalNAc(a1-3)]Gal(b1-4)GlcNAc
# Summary of the method: as §1
# [8] = biological target: Fuc(a1-2)[GalNAc(a1-3)]Gal(b1-4)GlcNAc(b1-3)GalNAc
# Summary of the method: as §1
# [9] = biological target: Fuc(a1-2)[GalNAc(b1-3)]Gal
# Summary of the method: as §1
# [10] = biological target: Fuc(a1-3)[Gal(b1-4)]GlcNAc(b1-4)Gal(b1-4)[Fuc(a1-3)]GlcNAc
# Summary of the method: as §1
# [11] = biological target: Fuc(a1-3)[Gal(b1-4)]GlcNAc6S
# Summary of the method: as §1
# [12] = biological target: Fuc(a1-3)[Gal3S(b1-4)]GlcNAc6S
# Summary of the method: as §1
# [13] = biological target: Gal(a1-3)Gal(b1-3)[Fuc(a1-4)]GlcNAc(b1-2)Man(a1-3)[Gal(a1-3)Gal(b1-3)[Fuc(a1-4)]GlcNAc(b1-2)Man(a1-6)]Man(b1-4)GlcNAc(b1-4)GlcNAc
# Summary of the method: as §1
# [14] = biological target: Gal(a1-3)Gal(b1-4)GlcNAc
# Summary of the method: as §1
# [15] = biological target: Gal(b1-3)GlcNAc(b1-3)Gal(b1-4)[Fuc(a1-3)]GlcNAc(b1-6)[Gal(b1-3)GlcNAc(b1-3)]Gal(b1-4)Glc
# Summary of the method: as §1
# [16] = biological target: Gal(b1-3)[Neu5Ac(b2-6)]GalNAc
# Summary of the method: as §1
# [17] = biological target: Gal(b1-4)GlcNAc(b1-2)Man(a1-3)[Gal(b1-4)GlcNAc(b1-2)Man(a1-6)]Man(b1-4)GlcNAc(b1-4)GlcNAc
# Summary of the method: as §1
# [18] = biological target: Gal(b1-4)GlcNAc(b1-3)Gal(b1-4)GlcNAc(b1-2)Man(a1-3)[Gal(b1-4)GlcNAc(b1-3)Gal(b1-4)GlcNAc(b1-2)Man(a1-6)]Man(b1-4)GlcNAc(b1-4)[Fuc(a1-6)]GlcNAc
# Summary of the method: as §1
# [19] = biological target: Gal(b1-4)GlcNAc(b1-6)[Gal(b1-4)GlcNAc(b1-3)]GalNAc
# Summary of the method: as §1
# [20] = biological target: Gal(b1-6)Gal
# Summary of the method: as §1
# [21] = biological target: Gal3S(b1-3)GlcNAc
# Summary of the method: as §1
# [22] = biological target: Gal3S(b1-4)Glc
# Summary of the method: as §1
# [23] = biological target: Gal3S(b1-4)Glc6S
# Summary of the method: as §1
# [24] = biological target: Gal3S(b1-4)GlcNAc
# Summary of the method: as §1
# [25] = biological target: Gal3S(b1-4)GlcNAc6S
# Summary of the method: as §1
# [26] = biological target: Gal3S(b1-4)[Fuc(a1-3)]GlcNAc6S
# Summary of the method: as §1
# [27] = biological target: GalNAc(a1-3)Gal
# Summary of the method: as §1
# [28] = biological target: GalNAc(b1-3)GalNAc
# Summary of the method: as §1
# [29] = biological target: GalNAc3S(b1-4)GlcNAc
# Summary of the method: as §1
# [30] = biological target: Glc(b1-4)Glc
# Summary of the method: as §1
# [31] = biological target: GlcNAc(a1-4)Gal(b1-3)GlcNAc
# Summary of the method: as §1
# [32] = biological target: GlcNAc(b1-3)Gal(b1-4)GlcNAc(b1-3)Gal(b1-4)GlcNAc(b1-3)Gal(b1-4)GlcNAc(b1-2)[GlcNAc(b1-3)Gal(b1-4)GlcNAc(b1-3)Gal(b1-4)GlcNAc(b1-3)Gal(b1-4)GlcNAc(b1-6)]Man(a1-6)[GlcNAc(b1-3)Gal(b1-4)GlcNAc(b1-3)Gal(b1-4)GlcNAc(b1-3)Gal(b1-4)GlcNAc(b1-2)Man(a1-3)]Man(b1-4)GlcNAc(b1-4)[Fuc(a1-6)]GlcNAc
# Summary of the method: as §1
# [33] = biological target: Man(a1-2)Man(a1-2)Man(a1-6)[Man(a1-3)]Man
# Summary of the method: as §1
# [34] = biological target: Man(a1-2)Man(a1-3)[Man(a1-6)]Man(a1-6)[Man(a1-2)Man(a1-3)]Man(b1-4)GlcNAc(b1-4)GlcNAc
# Summary of the method: as §1
# [35] = biological target: Neu5Ac(a2-3)Gal(b1-3)GalNAc(b1-4)[Neu5Ac(a2-8)Neu5Ac(a2-3)]Gal(b1-4)Glc
# Summary of the method: as §1
# [36] = biological target: Neu5Ac(a2-3)Gal(b1-3)GlcNAc(b1-3)Gal(b1-3)GlcNAc
# Summary of the method: as §1
# [37] = biological target: Neu5Ac(a2-3)Gal(b1-3)[GlcNAc(b1-6)]GalNAc
# Summary of the method: as §1
# [38] = biological target: Neu5Ac(a2-3)Gal(b1-4)GlcNAc(b1-2)Man(a1-3)[Neu5Ac(a2-3)Gal(b1-4)GlcNAc(b1-2)Man(a1-6)]Man(b1-4)GlcNAc(b1-4)GlcNAc
# Summary of the method: as §1
# [39] = biological target: Neu5Ac(a2-3)Gal(b1-4)GlcNAc(b1-3)Gal(b1-4)GlcNAc(b1-3)Gal(b1-4)GlcNAc
# Summary of the method: as §1
# [40] = biological target: Neu5Ac(a2-3)Gal(b1-4)GlcNAc(b1-3)Gal(b1-4)GlcNAc(b1-3)[Neu5Ac(a2-3)Gal(b1-4)GlcNAc(b1-3)Gal(b1-4)GlcNAc(b1-6)]GalNAc
# Summary of the method: as §1
# [41] = biological target: Neu5Ac(a2-3)Gal(b1-4)[Fuc(a1-3)]GlcNAc6S
# Summary of the method: as §1
# [42] = biological target: Neu5Ac(a2-6)Gal(b1-4)GlcNAc(b1-3)Gal(b1-4)GlcNAc(b1-3)[Neu5Ac(a2-6)Gal(b1-4)GlcNAc(b1-3)Gal(b1-4)GlcNAc(b1-6)]GalNAc
# Summary of the method: as §1
# [43] = biological target: Neu5Ac(a2-6)GalNAc
# Summary of the method: as §1
# [44] = biological target: Neu5Ac(a2-8)Neu5Ac(a2-3)Gal(b1-4)GlcNAc
# Summary of the method: as §1
# [45] = biological target: Neu5Ac(a2-8)Neu5Ac(a2-8)Neu5Ac(a2-3)[GalNAc(b1-4)]Gal(b1-4)Glc
# Summary of the method: as §1
# [46] = biological target: Neu5Gc(a2-3)Gal(b1-4)GlcNAc(b1-3)Gal(b1-4)GlcNAc(b1-2)Man(a1-3)[Neu5Gc(a2-3)Gal(b1-4)GlcNAc(b1-3)Gal(b1-4)GlcNAc(b1-2)Man(a1-6)]Man(b1-4)GlcNAc(b1-4)GlcNAc
# Summary of the method: as §1
# [47] = biological target: Neu5Gc(a2-8)Neu5Gc(a2-3)Gal(b1-4)GlcNAc
# Summary of the method: as §1
# [48] = biological target: Neu5Gc(a2-8)Neu5Gc(a2-3)Gal(b1-4)GlcNAc(b1-3)Gal(b1-4)GlcNAc
# Summary of the method: as §1
binder,measurement,setting,value
"MAA (Maackia amurensis), P0DKL3 (protein) MATSNSKPTQVLLATFLTFFFLLLNNVNSSDELSFTINNFVPNEADLLFQGEASVSSTGVLQLTRVENGQPQKYSVGRALYAAPVRIWDNTTGSVASFSTSFTFVVKAPNPDITSDGLAFYLAPPDSQIPSGSVSKYLGLFNNSNSDSSNQIVAVELDTYFAHSYDPWDPNYRHIGIDVNGIESIKTVQWDWINGGVAFATITYLAPNKTLIASLVYPSNQTTFSVAASVDLKEILPEWVRVGFSAATGYPTEVETHDVLSWSFTSTLEANCDAATENNVHIARYTA",glycan array binding signal (z-score),[1],-0.221
same,glycan array binding signal (z-score),[2],-0.262
same,glycan array binding signal (z-score),[3],-0.059
same,glycan array binding signal (z-score),[4],-0.191
same,glycan array binding signal (z-score),[5],-0.152
same,glycan array binding signal (z-score),[6],-0.153
same,glycan array binding signal (z-score),[7],-0.228
same,glycan array binding signal (z-score),[8],-0.128
same,glycan array binding signal (z-score),[9],-0.178
same,glycan array binding signal (z-score),[10],-0.094
same,glycan array binding signal (z-score),[11],-0.2
same,glycan array binding signal (z-score),[12],2.89
same,glycan array binding signal (z-score),[13],0.162
same,glycan array binding signal (z-score),[14],-0.243
same,glycan array binding signal (z-score),[15],-0.145
same,glycan array binding signal (z-score),[16],-0.219
same,glycan array binding signal (z-score),[17],-0.204
same,glycan array binding signal (z-score),[18],0.122
same,glycan array binding signal (z-score),[19],-0.204
same,glycan array binding signal (z-score),[20],-0.212
same,glycan array binding signal (z-score),[21],1.5
same,glycan array binding signal (z-score),[22],5.2
same,glycan array binding signal (z-score),[23],6.87
same,glycan array binding signal (z-score),[24],6.25
same,glycan array binding signal (z-score),[25],4.71
same,glycan array binding signal (z-score),[26],7.75
same,glycan array binding signal (z-score),[27],-0.197
same,glycan array binding signal (z-score),[28],-0.186
same,glycan array binding signal (z-score),[29],2.31
same,glycan array binding signal (z-score),[30],-0.161
same,glycan array binding signal (z-score),[31],-0.226
same,glycan array binding signal (z-score),[32],0.282
same,glycan array binding signal (z-score),[33],-0.236
same,glycan array binding signal (z-score),[34],-0.2
same,glycan array binding signal (z-score),[35],-0.163
same,glycan array binding signal (z-score),[36],-0.173
same,glycan array binding signal (z-score),[37],-0.229
same,glycan array binding signal (z-score),[38],1.17
same,glycan array binding signal (z-score),[39],1.27
same,glycan array binding signal (z-score),[40],1.22
same,glycan array binding signal (z-score),[41],-0.236
same,glycan array binding signal (z-score),[42],0.454
same,glycan array binding signal (z-score),[43],-0.257
same,glycan array binding signal (z-score),[44],0.479
same,glycan array binding signal (z-score),[45],-0.155
same,glycan array binding signal (z-score),[46],2.07
same,glycan array binding signal (z-score),[47],0.744
same,glycan array binding signal (z-score),[48],1.13
